The source made the active and inactive calls.
Assays:
[1] = system: PRMT1 (protein arginine N-methyltransferase 1); assay: small molecules binding arginine methyltransferase PRMT1 – biochemical, small-molecule microarray, 635 nm fluorescence, primary screen (AID 1088); settings: higher = more signal;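 note: binding of Prmt1 protein to compounds spotted on small-molecule microarray slides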
[2] = growth effects on S. cerevisiae YJM789 – YJM789 clinical isolate, OD600, 24 h, basal, primary screen (AID 1089); settings: higher = more signal, called active from +8 up or from −8 down;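 note: growth of clinical yeast isolate S. cerevisiae YJM 789 seeded 1000 cells per well; test concentration not given here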
[3] = S. pombe growth modifiers, basal conditions – strain 972, OD600, 24 h, no modulator, primary screen (AID 1090);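 note: basal condition with compound alone and no growth modifier present; test concentration not given here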; settings: S. pombe 972 growth, higher = more signal, called active from +8 up or from −8 down
[4] = budding yeast growth modifiers under rapamycin – strain BY4716, OD600, 96 h, primary screen (AID 1091); note: test concentration not given here; settings: S. cerevisiae BY4716 + rapamycin, higher = more signal, called active from +8 up or from −8 down
[5] = molecular target: Torsin-1A-interacting protein 2 (Homo sapiens) (UniProt Q8NFQ8); assay: small molecules binding lysate-expressed LULL1 – cell lysate, human LULL1 lysate, 635/667 nm fluorescence, primary screen (AID 1092); settings: small-molecule microarray, hLULL1 lysate binding, 635 nm fluorescence; higher = more signal;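 note: probe is lysate of COS7 cells overexpressing human LULL1; score merges per-feature 667 nm fluorescence with signal-to-noise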
[6] = optical density change of DRC41 E. coli – strain DRC41, OD650, 24 h, E. coli filamentation project, primary screen (AID 1093);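 note: MC1000 strain lacking acrAB efflux and sulA so SOS filamentation is blocked; test concentration not given here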; settings: E. coli DRC41 growth, higher = more signal, called active from +8 up or from −8 down
[7] = probe aLefty2 binding to arrayed compounds – biochemical, biotinylated probe, 635/667 nm fluorescence, primary screen (AID 1094); settings: small-molecule microarray, higher = more signal;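 note: score merges spot fluorescence near 667 nm with spot signal-to-noise ratio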
[8] = system: Noggin (protein binding on small-molecule microarray); assay: small molecules binding Noggin protein – biochemical, 635/667 nm fluorescence, primary screen (AID 1095); settings: 635 nm fluorescence, higher = more signal;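 note: score merges 667 nm feature fluorescence with signal to noise over triplicate slides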
[9] = molecular target: Neurogenic locus notch homolog protein 3 (Homo sapiens) (UniProt Q9UM47); assay: small molecules binding NOTCH3 protein – biochemical, 635/667 nm fluorescence, primary screen (AID 1096); settings: small-molecule microarray, 635 nm fluorescence, higher = more signal
[10] = probe aEGFR binding to arrayed compounds – biochemical, biotinylated probe, 635/667 nm fluorescence, primary screen (AID 1097); settings: small-molecule microarray, higher = more signal;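 note: probe is a biotinylated anti-EGFR antibody binding compounds printed on slides; score combines fluorescence near 667 nm and signal to noise of each spot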
[11] = system: Plasmodium falciparum Sir2 (PF13_0152, Sir2A); assay: Plasmodium falciparum Sir2A binding compounds – biochemical, small-molecule microarray, 635 nm fluorescence, primary screen (AID 1098); settings: fluorescence 635 nm, higher = more signal;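 note: score merges spot fluorescence intensity with its signal-to-noise ratio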
[12] = probe aDKK1 binding to arrayed compounds – biochemical, biotinylated probe, 635/667 nm fluorescence, primary screen (AID 1099); settings: small-molecule microarray, higher = more signal;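 note: score merges 667nm spot fluorescence with signal to noise across triplicate slides; reference of the scale not given here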
[13] = probe aCHRDL2 binding to arrayed compounds – biochemical, biotinylated probe, 635/667 nm fluorescence, primary screen (AID 1100); settings: small-molecule microarray, higher = more signal
[14] = change in splice reporter luminescence, either direction, cell-based, HEK293, spliceosome inhibition project, primary screen (AID 1101); settings: HEK293 splicing luciferase reporter, 24 h, higher = more signal, called active from +8 up or from −8 down;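 note: HEK293 cells carrying a splicing-competent luciferase reporter gene; test concentration not given here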
[15] = molecular target: Fibroblast growth factor 10 (Homo sapiens) (UniProt O15520); assay: compounds binding fibroblast growth factor 10 – biochemical, small-molecule microarray, 635 nm fluorescence, primary screen (AID 1102); settings: FGF10 binding, fluorescence 635 nm, higher = more signal
[16] = system: glycogen synthase kinase-3 (GSK3A per assay name; protocol says GSK3B); assay: compounds binding glycogen synthase kinase-3 – biochemical, small-molecule microarray, 635 nm fluorescence, GSK3A, primary screen (AID 1103); settings: fluorescence 635 nm, higher = more signal; note: the record names both GSK3A and GSK3B
[17] = molecular target: Epidermal growth factor receptor (Homo sapiens) (UniProt P00533); assay: compounds binding epidermal growth factor receptor – biochemical, small-molecule microarray, 635 nm fluorescence, primary screen (AID 1104); settings: EGFR binding, higher = more signal;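 note: score merges 667 nm emission intensity with spot signal to noise over triplicate slides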
[18] = molecular target: Follistatin-related protein 3 (Homo sapiens) (UniProt O95633); assay: compounds binding follistatin-related protein 3 – biochemical, small-molecule microarray, 635 nm fluorescence, primary screen (AID 1105); settings: FSTL3 binding, higher = more signal;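 note: score merges emission near 667 nm and signal to noise per printed spot across three slides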
[19] = molecular target: Dickkopf-related protein 1 (Homo sapiens) (UniProt O94907); assay: small molecules binding DKK1 protein – biochemical, small-molecule microarray, 635 nm fluorescence scan, primary screen (AID 1106); settings: higher = more signal;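 note: score merges emission near 667 nm with signal to noise over three replicate slides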
[20] = system: Inhibin beta A chain (activin A); assay: small molecules binding activin A – biochemical, small-molecule microarray, 635 nm fluorescence scan, primary screen (AID 1107); settings: INHBA, higher = more signal;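 note: mouse activin A protein probed at 4.33 µg/mL on printed slides; score merges bound-protein fluorescence near 667 nm with spot signal-to-noise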

Chain of Dickkopf-related protein 1 (Homo sapiens) (O94907 whole entry, looked up): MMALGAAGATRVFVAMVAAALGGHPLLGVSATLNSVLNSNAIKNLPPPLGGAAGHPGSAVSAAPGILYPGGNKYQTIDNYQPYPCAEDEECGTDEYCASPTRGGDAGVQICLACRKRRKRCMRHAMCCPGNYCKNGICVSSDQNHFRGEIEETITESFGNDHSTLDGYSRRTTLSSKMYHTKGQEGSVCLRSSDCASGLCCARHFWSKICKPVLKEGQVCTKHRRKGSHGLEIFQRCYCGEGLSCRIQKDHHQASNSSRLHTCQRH
Chain of Follistatin-related protein 3 (Homo sapiens) (O95633 whole entry, looked up): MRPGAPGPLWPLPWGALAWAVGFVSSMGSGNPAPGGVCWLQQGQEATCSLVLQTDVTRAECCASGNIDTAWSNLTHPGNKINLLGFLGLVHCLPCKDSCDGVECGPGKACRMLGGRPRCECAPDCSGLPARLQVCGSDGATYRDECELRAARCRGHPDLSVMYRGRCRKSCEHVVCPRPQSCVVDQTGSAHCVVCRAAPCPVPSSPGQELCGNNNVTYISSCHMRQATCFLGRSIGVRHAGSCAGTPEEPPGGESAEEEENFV
Chain of Epidermal growth factor receptor (Homo sapiens) (P00533 whole entry, looked up): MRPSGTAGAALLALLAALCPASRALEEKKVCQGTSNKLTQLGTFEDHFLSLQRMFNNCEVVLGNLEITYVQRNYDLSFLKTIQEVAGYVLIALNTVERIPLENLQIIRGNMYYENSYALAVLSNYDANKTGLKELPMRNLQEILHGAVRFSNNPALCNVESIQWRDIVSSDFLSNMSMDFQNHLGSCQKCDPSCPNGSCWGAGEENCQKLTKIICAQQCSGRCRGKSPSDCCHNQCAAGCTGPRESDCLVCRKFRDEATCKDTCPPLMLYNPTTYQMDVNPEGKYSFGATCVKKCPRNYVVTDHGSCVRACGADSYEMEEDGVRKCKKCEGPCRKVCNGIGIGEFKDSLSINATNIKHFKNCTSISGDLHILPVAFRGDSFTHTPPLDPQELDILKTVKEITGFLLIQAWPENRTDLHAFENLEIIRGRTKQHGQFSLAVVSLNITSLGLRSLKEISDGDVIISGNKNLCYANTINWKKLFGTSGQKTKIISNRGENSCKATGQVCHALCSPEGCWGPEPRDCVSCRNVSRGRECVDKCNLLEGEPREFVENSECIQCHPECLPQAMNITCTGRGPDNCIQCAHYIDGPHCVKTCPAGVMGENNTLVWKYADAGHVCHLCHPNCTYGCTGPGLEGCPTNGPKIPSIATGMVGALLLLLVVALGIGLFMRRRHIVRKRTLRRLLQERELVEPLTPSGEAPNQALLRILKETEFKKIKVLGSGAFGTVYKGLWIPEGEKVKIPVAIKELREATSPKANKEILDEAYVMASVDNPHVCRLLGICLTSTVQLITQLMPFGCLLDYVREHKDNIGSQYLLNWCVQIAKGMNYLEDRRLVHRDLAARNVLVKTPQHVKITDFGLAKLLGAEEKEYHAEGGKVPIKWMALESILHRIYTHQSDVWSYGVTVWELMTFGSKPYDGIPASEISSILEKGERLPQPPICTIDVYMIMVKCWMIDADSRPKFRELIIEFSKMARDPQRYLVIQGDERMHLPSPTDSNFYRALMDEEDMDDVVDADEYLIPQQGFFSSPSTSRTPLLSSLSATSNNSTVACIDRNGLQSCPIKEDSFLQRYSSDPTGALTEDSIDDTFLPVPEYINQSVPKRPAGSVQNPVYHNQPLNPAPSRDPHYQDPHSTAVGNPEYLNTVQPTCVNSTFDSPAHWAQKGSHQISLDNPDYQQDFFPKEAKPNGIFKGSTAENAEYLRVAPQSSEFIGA
Chain of Torsin-1A-interacting protein 2 (Homo sapiens) (Q8NFQ8 whole entry, looked up): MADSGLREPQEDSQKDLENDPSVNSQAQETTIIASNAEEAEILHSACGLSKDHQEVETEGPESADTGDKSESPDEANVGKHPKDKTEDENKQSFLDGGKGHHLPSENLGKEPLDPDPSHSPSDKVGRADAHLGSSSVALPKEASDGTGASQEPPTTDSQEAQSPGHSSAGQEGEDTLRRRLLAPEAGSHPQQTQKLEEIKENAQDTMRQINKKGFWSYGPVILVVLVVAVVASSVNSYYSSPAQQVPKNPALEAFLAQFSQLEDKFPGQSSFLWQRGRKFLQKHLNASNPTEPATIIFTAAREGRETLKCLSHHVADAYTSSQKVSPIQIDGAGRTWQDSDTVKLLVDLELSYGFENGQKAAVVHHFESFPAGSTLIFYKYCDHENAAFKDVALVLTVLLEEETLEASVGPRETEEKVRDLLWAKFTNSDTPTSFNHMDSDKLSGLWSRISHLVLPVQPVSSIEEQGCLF
Chain of Fibroblast growth factor 10 (Homo sapiens) (O15520 whole entry, looked up): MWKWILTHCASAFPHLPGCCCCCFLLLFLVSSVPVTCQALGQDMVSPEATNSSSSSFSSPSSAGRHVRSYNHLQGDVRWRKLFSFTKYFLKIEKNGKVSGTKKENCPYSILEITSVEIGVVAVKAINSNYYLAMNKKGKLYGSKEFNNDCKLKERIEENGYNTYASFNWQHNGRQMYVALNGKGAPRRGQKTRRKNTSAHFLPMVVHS
Chain of Neurogenic locus notch homolog protein 3 (Homo sapiens) (Q9UM47 whole entry, looked up): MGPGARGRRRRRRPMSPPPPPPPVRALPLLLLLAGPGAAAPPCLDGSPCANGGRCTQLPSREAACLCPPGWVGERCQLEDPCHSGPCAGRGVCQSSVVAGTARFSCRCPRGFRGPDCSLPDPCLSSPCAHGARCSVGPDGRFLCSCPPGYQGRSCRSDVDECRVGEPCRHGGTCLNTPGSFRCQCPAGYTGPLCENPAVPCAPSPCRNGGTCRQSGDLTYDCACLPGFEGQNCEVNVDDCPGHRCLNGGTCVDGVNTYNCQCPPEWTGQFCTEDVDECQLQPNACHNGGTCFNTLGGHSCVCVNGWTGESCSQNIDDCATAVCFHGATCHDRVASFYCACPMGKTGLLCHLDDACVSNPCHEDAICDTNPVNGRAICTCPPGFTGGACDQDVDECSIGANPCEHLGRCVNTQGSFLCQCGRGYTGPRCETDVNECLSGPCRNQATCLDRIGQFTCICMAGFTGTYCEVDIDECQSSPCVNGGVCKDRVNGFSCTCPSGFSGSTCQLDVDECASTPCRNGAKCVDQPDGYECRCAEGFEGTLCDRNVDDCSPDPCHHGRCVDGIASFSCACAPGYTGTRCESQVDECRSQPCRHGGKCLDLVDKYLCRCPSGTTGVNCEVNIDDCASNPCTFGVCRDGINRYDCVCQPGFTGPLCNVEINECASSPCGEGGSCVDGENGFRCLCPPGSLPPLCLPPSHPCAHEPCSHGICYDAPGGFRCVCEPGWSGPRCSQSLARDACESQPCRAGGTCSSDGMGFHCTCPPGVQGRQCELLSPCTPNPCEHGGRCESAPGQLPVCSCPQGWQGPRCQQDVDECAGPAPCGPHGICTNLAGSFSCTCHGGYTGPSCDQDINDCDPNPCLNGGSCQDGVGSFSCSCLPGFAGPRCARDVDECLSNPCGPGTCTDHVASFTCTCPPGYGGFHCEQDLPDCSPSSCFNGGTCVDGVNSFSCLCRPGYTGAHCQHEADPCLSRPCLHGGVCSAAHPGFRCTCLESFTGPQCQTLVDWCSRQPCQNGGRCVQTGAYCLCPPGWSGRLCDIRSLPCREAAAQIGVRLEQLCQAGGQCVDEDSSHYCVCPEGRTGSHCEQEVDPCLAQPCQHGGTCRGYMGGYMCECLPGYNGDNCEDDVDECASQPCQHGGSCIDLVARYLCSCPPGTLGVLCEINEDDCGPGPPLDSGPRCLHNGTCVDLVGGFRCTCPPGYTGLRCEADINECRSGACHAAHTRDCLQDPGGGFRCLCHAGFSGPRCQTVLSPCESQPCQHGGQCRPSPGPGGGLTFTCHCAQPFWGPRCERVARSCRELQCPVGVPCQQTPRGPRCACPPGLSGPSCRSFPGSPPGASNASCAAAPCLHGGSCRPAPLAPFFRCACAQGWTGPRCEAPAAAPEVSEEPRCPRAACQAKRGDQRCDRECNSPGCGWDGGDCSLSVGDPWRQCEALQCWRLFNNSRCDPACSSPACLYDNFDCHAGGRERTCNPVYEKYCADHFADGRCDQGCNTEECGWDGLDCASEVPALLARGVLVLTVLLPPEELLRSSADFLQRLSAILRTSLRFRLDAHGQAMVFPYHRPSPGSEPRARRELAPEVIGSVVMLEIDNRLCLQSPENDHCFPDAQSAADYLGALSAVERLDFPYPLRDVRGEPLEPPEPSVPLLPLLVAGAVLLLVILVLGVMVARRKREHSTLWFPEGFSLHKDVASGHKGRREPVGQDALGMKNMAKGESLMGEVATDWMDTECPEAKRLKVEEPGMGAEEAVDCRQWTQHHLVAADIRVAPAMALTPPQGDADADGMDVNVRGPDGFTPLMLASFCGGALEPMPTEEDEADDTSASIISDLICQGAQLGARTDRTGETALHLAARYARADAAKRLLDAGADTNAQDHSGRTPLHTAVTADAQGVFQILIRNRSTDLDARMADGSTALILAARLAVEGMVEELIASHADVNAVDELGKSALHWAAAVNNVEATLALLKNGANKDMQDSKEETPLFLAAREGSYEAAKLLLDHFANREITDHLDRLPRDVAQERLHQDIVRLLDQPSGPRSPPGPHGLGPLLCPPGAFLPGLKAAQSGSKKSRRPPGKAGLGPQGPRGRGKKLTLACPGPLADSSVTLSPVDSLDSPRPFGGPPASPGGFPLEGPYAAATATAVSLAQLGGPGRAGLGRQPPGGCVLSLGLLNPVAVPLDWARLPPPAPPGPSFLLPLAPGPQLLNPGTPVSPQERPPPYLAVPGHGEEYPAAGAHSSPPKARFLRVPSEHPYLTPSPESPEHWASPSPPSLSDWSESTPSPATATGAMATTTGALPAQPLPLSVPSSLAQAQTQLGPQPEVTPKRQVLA

| SMILES | composite z-score [1] | z-score [2] | z-score [3] | z-score [4] | composite z-score [5] | z-score [6] | composite z-score [7] | composite z-score [8] | composite z-score [9] | composite z-score [10] | composite z-score [11] | composite z-score [12] | composite z-score [13] | z-score [14] | composite z-score [15] | composite z-score [16] | composite z-score [17] | composite z-score [18] | composite z-score [19] | composite z-score [20] |
| --- | --- | --- | --- | --- | --- | --- | --- | --- | --- | --- | --- | --- | --- | --- | --- | --- | --- | --- | --- | --- |
| CC(C)NC(=O)[C@@]1(C)c2ccccc2C(=O)N(Cc2cc(F)cc(C(F)(F)F)c2)[C@H]1c1ccc(CO)cc1 | 0.86 | -0.0639 (inactive) | 0.102 (inactive) | -0.623 (inactive) | 1.76 | 0.341 (inactive) | 0.119 | 0.371 | 0.364 | 0.034 | 0.442 | 0.574 | 0.384 | -0.0501 (inactive) | 1.27 | 0.917 | 0.655 | 0.57 | -0.12 | 0.858 |
| C=CCOC(=O)[C@H]1[C@@H]2C(=O)O[C@@H](c3ccccc3)[C@@H](c3ccccc3)N2[C@@H](c2ccc(OCCOC(=O)[C@H]3C[C@H]4C(=O)N[C@@H](Cc5ccccc5)C(=O)N4[C@H]3c3ccc(O)cc3)cc2)[C@]12C(=O)Nc1ccccc12 | 1.55 | 1.44 (inactive) | 1.14 (inactive) | 4.4 (inactive) | 2.4 | 1.37 (inactive) | -0.0174 | 1.6 | 1.06 | 0.0499 | 1.4 | -0.206 | -0.361 | 0.72 (inactive) | 1.15 | 1.18 | 0.892 | 1.22 | 1.06 | -1.01 |
| C[C@@H]1C=CCC(=O)OC[C@H](C)C(=O)OC[C@H]2O[C@H]1C=C[C@H]2O | 0.047 | 1.1 (inactive) | -2.02 (inactive) | 0.614 (inactive) | 0.429 | 0.0861 (inactive) | -0.18 | 1.31 | 0.272 | -0.0039 | 0.128 | -0.439 | -0.833 | 1.17 (inactive) | 0.678 | 0.387 | 0.339 | 0.808 | 0.545 | -0.181 |
| CN1C(=O)[C@@]2(CCC(=O)OC(C)(C)C)N=C(c3ccc(OCCCO)cc3)O[C@H]2c2ccccc21 | 1.54 | -1.08 (inactive) | -2.19 (inactive) | 0.0793 (inactive) | 2.82 | 1.43 (inactive) | 0.0112 | 0.747 | 0.736 | -0.168 | 1.26 | 0.0179 | 0.457 | -0.0334 (inactive) | 0.788 | 1.33 | 0.181 | 0.529 | -0.0485 | 1.03 |
| CN(C)CCCNC(=O)[C@@H]1c2ccccc2C(=O)N(Cc2cc(F)cc(C(F)(F)F)c2)[C@H]1c1ccc(CO)cc1 | 1.56 | -0.414 (inactive) | -0.627 (inactive) | -0.917 (inactive) | 2.93 | -0.66 (inactive) | -0.166 | -0.0315 | -1.2 | -0.174 | 1.75 | -0.132 | 0.17 | -1 (inactive) | 0.159 | 0.922 | 0.368 | -1.1 | 0.0959 | -0.217 |
| O=C1[C@H]2[C@H]3[C@H](O)[C@H](O)CC(=NOCc4ccccc4)[C@@H]3CC[C@H]2C(=O)N1C1CCCCC1 | 1.1 | 0.704 (inactive) | -3.36 (inactive) | 0.485 (inactive) | 1.32 | 0.0212 (inactive) | -0.166 | -0.129 | 0.287 | -0.13 | 0.991 | -0.28 | 0.218 | 0.568 (inactive) | -0.069 | -0.0273 | 0.0374 | -0.0832 | -0.484 | -0.28 |
| CCOC(=O)C[C@H]1[C@H](OC(=O)c2cc3ccccc3oc2=O)[C@@H](NC(=O)c2ccc3ccccc3n2)c2cc(OCCCO)ccc2N1C(=O)c1ccccc1 | 0.5 | 0.282 (inactive) | -0.738 (inactive) | 0.156 (inactive) | 0.413 | 0.471 (inactive) | -0.0171 | 0.603 | 0.724 | 0.0745 | 0.564 | 0.414 | -0.0652 | -0.38 (inactive) | 1.4 | 0.439 | 0.344 | 0.948 | 1.04 | 0.513 |
| CC(C)NC(=O)[C@@H]1c2ccccc2C(=O)N(CC23CC4CC(CC(C4)C2)C3)[C@H]1c1ccc(CO)cc1 | 1.57 | -1.44 (inactive) | -1.81 (inactive) | -0.241 (inactive) | 2.68 | 1.43 (inactive) | -0.143 | 0.701 | 1.04 | 0.0633 | 1.45 | 0.171 | 0.46 | -1.21 (inactive) | 0.596 | 1.23 | 0.582 | 1.28 | 0.651 | 0.43 |
| C[C@@H]1CCC2C(=O)N(Cc3ccccc3)C[C@@H](O)CN2[C@H]1c1ccc(Br)cc1 (stereo not given in full) | 1.39 | -1.91 (inactive) | -3.75 (inactive) | -0.26 (inactive) | 1.5 | 0.369 (inactive) | -0.23 | 0.542 | 0.158 | -0.115 | 0.892 | -0.276 | -0.441 | -1.89 (inactive) | 0.91 | 0.104 | -0.0897 | 0.078 | 0.228 | 0.203 |
| Cc1cc2c(nc1C)CCCN2CC(O)CN1CCN(C)CC1 (stereo not given) | 1.25 | -0.525 (inactive) | 0.277 (inactive) | -0.856 (inactive) | 0.9 | -0.384 (inactive) | -0.294 | 0.578 | 0.915 | -0.169 | 0.478 | 0.859 | 0.337 | 0.154 (inactive) | 0.721 | 0.132 | 0.752 | 0.79 | 1.02 | -1.07 |
